Test results published in PubChem BioAssay AID1159580 (chemical genetic matrix, 2015).
Several values for one entry are separate records, joined by “and”; a condition that tells them apart may be missing. Identical values can stand only once. The campaign covered roughly 5,500 compounds. About 2,000 (36%) were called active. Inconclusive results (about 18%) are left out. Rule as the data show it: active = normalized growth mostly below about 0.91 (no sharp cut-off); inconclusive = no clear call, values can overlap the other calls; inactive = mostly above about 0.92. The list shows a part of the results.

Assay: chemical genetic growth profiling, strain panel (AID 1159580);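 also: tested at 20 µM; growth read once vehicle control cultures reached saturation at 30 °C; 1 = growth at the plate median or of vehicle wells; lower values mean less growth of the strain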
Settings: S. cerevisiae deletion strains, growth OD

Measured: normalized growth

O=C1NS(=O)(=O)c2ccccc21
inactive: locus YAL013W, strain DEP1, active compounds read low 1.01 | locus YAL021C, strain ccr4, active compounds read low 0.965 | locus YAL026C, strain drs2, active compounds read low 1.04 | locus YAL030W, strain snc1, active compounds read low 1.02 | locus YBL061C, strain skt5, active compounds read low 1.03 | locus YBR009C, strain hhf1, active compounds read low 1.03 | locus YBR021W, strain FUR4, active compounds read low 1.02 | locus YBR023C, strain chs3, active compounds read low 1.02 | locus YBR171W, strain sec66, active compounds read low 1.03 | locus YBR229C, strain ROT2, active compounds read low 1.01 | locus YBR231C, strain swc5, active compounds read low 1.02 | locus YBR279W, strain paf1, active compounds read low 1.01 | locus YCL011C, strain gbp2, active compounds read low 1.02 | locus YCL016C, strain dcc1, active compounds read low 0.988 | locus YCL029C, strain bik1, active compounds read low 0.994 | locus YCL061C, strain MRC1, active compounds read low 1.02 | locus YCL069W, strain vba3, active compounds read low 1.02 | locus YCR088W, strain abp1, active compounds read low 1.02 | locus YDL005C, strain med2, active compounds read low 1.03 | locus YDL035C, strain GPR1, active compounds read low 0.994 | locus YDL040C, strain nat1, active compounds read low 1.02 | locus YDL074C, strain BRE1, active compounds read low 1.01 | locus YDL101C, strain DUN1, active compounds read low 1.01 | locus YDL134C, strain PPH21, active compounds read low 1 | locus YDL185W, strain tfp1, active compounds read low 0.994 | locus YDL192W, strain arf1, active compounds read low 1 | locus YDR001C, strain nth1, active compounds read low 1.01 | locus YDR069C, strain doa4, active compounds read low 1.04 | locus YDR101C, strain arx1, active compounds read low 0.983 | locus YDR137W, strain rgp1, active compounds read low 1.03 | locus YDR159W, strain sac3, active compounds read low 1.11 | locus YDR162C, strain NBP2, active compounds read low 0.998 | locus YDR195W, strain ref2 0.993 | locus YDR297W, strain sur2, active compounds read low 1.02 | locus YDR318W, strain mcm21, active compounds read low 0.979 | locus YDR334W, strain swr1, active compounds read low 1.02 | locus YDR335W, strain msn5, active compounds read low 1.01 | locus YDR388W, active compounds read low 0.991 | locus YDR392W, strain spt3, active compounds read low 0.957 | locus YDR502C, strain sam2, active compounds read low 0.995 | locus YEL003W, strain gim4, active compounds read low 1.03 | locus YEL037C, strain rad23, active compounds read low 1.01 | locus YEL061C, strain CIN8 (second series), active compounds read low 1.02 | locus YEL061C, strain CIN8, active compounds read low 1.01 | locus YER015W, strain faa2, active compounds read low 1.02 | locus YER016W, strain bim1, active compounds read low 1.02 | locus YER110C, active compounds read low 0.987 | locus YER111C, strain swi4, active compounds read low 1.02 | locus YER155C, strain BEM2 (second series), active compounds read low 1.07 | locus YER155C, strain BEM2, active compounds read low 0.997 | locus YER167W, strain BCK2, active compounds read low 1 | locus YFR010W, strain ubp6, active compounds read low 1.03 | locus YGL078C, strain dbp3, active compounds read low 1 | locus YGL086W, strain mad1, active compounds read low 0.998 | locus YGL167C, strain pmr1, active compounds read low 1.02 | locus YGL173C, strain kem1, active compounds read low 1.06 | locus YGL227W, strain vid30, active compounds read low 1.02 | locus YGL240W, strain doc1, active compounds read low 1.05 | locus YGL248W, strain PDE1, active compounds read low 1.03 | locus YGL253W, strain hxk2, active compounds read low 1.05 | locus YGR078C, strain PAC10, active compounds read low 1.05 | locus YGR135W, strain pre9, active compounds read low 0.984 | locus YGR252W, strain gcn5, active compounds read low 0.976 | locus YHR013C, strain ard1, active compounds read low 1.02 | locus YHR027C, strain rpn1, active compounds read low 1.05 | locus YHR030C, strain SLT2, active compounds read low 1 and 0.989 | locus YHR079C, strain IRE1 (second series), active compounds read low 0.984 | locus YHR079C, strain IRE1, active compounds read low 0.984 | locus YHR094C, strain hxt1, active compounds read low 0.988 | locus YHR129C, strain ARP1, active compounds read low 1.02 | locus YHR142W, strain chs7, active compounds read low 1.03 | locus YHR200W, strain rpn10, active compounds read low 0.991 | locus YIL066C, strain RNR3, active compounds read low 1.02 | locus YIL073C, strain SPO22, active compounds read low 0.958 | locus YIL125W, strain kgd1, active compounds read low 0.989 | locus YIR030C, strain dcg1, active compounds read low 0.998 | locus YJL092W, strain hpr5, active compounds read low 1.02 | locus YJL095W, strain BCK1 (second series), active compounds read low 1.02 | locus YJL095W, strain BCK1, active compounds read low 1.04 and 0.999 | locus YJL115W, strain asf1, active compounds read low 1.02 | locus YJL129C, strain trk1, active compounds read low 1.04 | locus YJL134W, strain LCB3, active compounds read low 0.999 | locus YJL154C, strain vps35, active compounds read low 1.02 | locus YJL164C, strain tpk1, active compounds read low 0.993 | locus YJL166W, strain qcr8, active compounds read low 1.04 | locus YJL168C, strain set2, active compounds read low 0.984 | locus YJL187C, strain SWE1 (second series), active compounds read low 1.03 | locus YJR043C, strain POL32, active compounds read low 0.977
